# Where “and” joins values, the source holds several entries; their conditions need not be identical. Equal entries are not always repeated. Inconclusive results are not listed. Where a call stands in place of a potency, no number is given. Some compounds were tested as several samples or in several runs, with calls that do not always agree. Calls of active or inactive are those of the source. Unless noted, the call rests on the fitted dose curve; in most records, active means well fitted curve in the direction sought with a large enough effect in the repeat runs; inconclusive means weak or mixed curves; inactive means no such curve, though single readings can be large; an effect the other way counts as inactive or inconclusive.
# Experiments:
# [1] = qHTS assay to identify small molecule antagonists of the glucocorticoid receptor (GR) signaling pathway - cell viability counter screen (AID 720693); settings: GR-bla HeLa viability, CellTiter-Glo luminescence, 18 h, with 5 nM dexamethasone present; series mostly up to 58.5 µM; further: nearly all actives have a fitted effect of over 55% in size
# [2] = qHTS assay for identifying genotoxic compounds that show differential cytotoxicity against isogenic chicken DT40 cell lines with known DNA damage response pathways - wild type cell line (AID 743012); settings: DT40 wild type chicken cells viability, CellTiter-Glo, 40 h; series mostly up to 68.4 µM; further: nearly all actives have a fitted effect of over 60% in size; further: potency means the concentration at half of the fitted maximal effect
# Outline: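 Wild-type DT40 cells (300/well) exposed to compounds for 40 hours at 37 C/5% CO2. Viability read by CellTiter-Glo luminescence after 30 min at room temperature.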
# [3] = qHTS assay for identifying genotoxic compounds that show differential cytotoxicity against isogenic chicken DT40 cell lines with known DNA damage response pathways - Rev3 mutant cell line (AID 743014); settings: chicken DT40 Rev3-/- viability, CellTiter-Glo, 40 h; series mostly up to 68.4 µM; further: nearly all actives have a fitted effect of over 55% in size; further: potency means the concentration at half of the fitted maximal effect
# [4] = qHTS assay to identify small molecule antagonists of the androgen receptor (AR) signaling pathway - cell viability counter screen (AID 743033; further: nearly all actives have a fitted effect of over 45% in size); settings: AR-bla HEK293 viability, CellTiter-Glo luminescence, 16 h; series mostly up to 58.5 µM
# [5] = qHTS assay to identify small molecule antagonists of the androgen receptor (AR) signaling pathway using the MDA cell line - cell viability counter screen (AID 743041; further: nearly all actives have a fitted effect of over 45% in size); settings: MDA-kb2 viability, CellTiter-Fluor, 16 h, cells co-treated with R1881 androgen agonist; series mostly up to 70.3 µM
# Outline: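 Cells were plated at 3,000 per well and left 5 h. Compounds in DMSO were then pinned in, followed by R1881. After 16 h at 37C, CellTiter-Fluor fluorescence gave viability.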
# [6] = qHTS assay to identify small molecule antagonists of the thyroid receptor (TR) signaling pathway - cell viability counter screen (AID 743064); settings: GH3.TRE-Luc viability, CellTiter-Fluor, 24 h; series mostly up to 70.3 µM; further: nearly all actives have a fitted effect of over 50% in size
# Outline: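 GH3.TRE-Luc cells, 4 h pre-plating; cpd + T3 1 nM final; 37 °C 23.5 h; CellTiter-Fluor 30 min; fluorescence read.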
# [7] = qHTS assay for identifying genotoxic compounds that show differential cytotoxicity against isogenic chicken DT40 cell lines with known DNA damage response pathways - Rad54/Ku70 mutant cell line (AID 743015); settings: DT40 Rad54/Ku70 mutant viability, CellTiter-Glo, 40 h; series mostly up to 66.8 µM; further: nearly all actives have a fitted effect of over 60% in size; further: potency means the concentration at half of the fitted maximal effect
# [8] = biological target: Androgen receptor (Homo sapiens) (UniProt P10275); assay: qHTS assay to identify small molecule antagonists of the androgen receptor (AR) signaling pathway (AID 743035; active means well fitted inhibition curve with a large enough effect in the signal ratio in the repeat runs, not every such curve was filed as active; the % refers to the signal ratio); settings: HEK293 AR-UAS-bla, R1881-stimulated, beta-lactamase FRET, 16 h; series mostly up to 58.5 µM
# Outline: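 HEK293 cells stably carrying UAS-beta-lactamase reporter, 2,000/well, given compounds plus R1881 agonist and incubated 16 h at 37C. LiveBLAzer B/G FRET substrate then added for 2 h at room temperature before fluorescence reading.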
# [9] = biological target: Androgen receptor (Homo sapiens) (UniProt P10275); assay: qHTS assay to identify small molecule agonists of the androgen receptor (AR) signaling pathway using the MDA cell line (AID 743040; further: nearly all actives have a fitted effect of over 20% in size); settings: MDA-kb2 AR-luc cells, MMTV luciferase, 16 h, stronger effect = higher value; series mostly up to 70.3 µM
# Outline: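 Cells plated, 5 h at 37C/0% CO2; compound or DMSO pinned; 16 h at 37C; ONE-Glo added; luminescence measured after 30 min at room temperature. Reporter line: MDA-kb2 with MMTV-luciferase responsive to AR and GR.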
# [10] = biological target: Androgen receptor (Homo sapiens) (UniProt P10275); assay: qHTS assay to identify small molecule antagonists of the androgen receptor (AR) signaling pathway using the MDA cell line (AID 743042; further: nearly all actives have a fitted effect of over 55% in size); settings: MDA-kb2 AR-luc, MMTV luciferase, R1881 antagonist, 16 h; series mostly up to 70.3 µM
# Outline: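 Antagonist mode: compounds plus R1881 agonist added to MDA-kb2 AR-luc cells, incubated 16 h at 37C. Luciferase reporter luminescence quantified, with multiplexed CellTiter-Fluor readout for cell viability.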
# Androgen receptor (Homo sapiens), sequence (P10275 whole entry, looked up): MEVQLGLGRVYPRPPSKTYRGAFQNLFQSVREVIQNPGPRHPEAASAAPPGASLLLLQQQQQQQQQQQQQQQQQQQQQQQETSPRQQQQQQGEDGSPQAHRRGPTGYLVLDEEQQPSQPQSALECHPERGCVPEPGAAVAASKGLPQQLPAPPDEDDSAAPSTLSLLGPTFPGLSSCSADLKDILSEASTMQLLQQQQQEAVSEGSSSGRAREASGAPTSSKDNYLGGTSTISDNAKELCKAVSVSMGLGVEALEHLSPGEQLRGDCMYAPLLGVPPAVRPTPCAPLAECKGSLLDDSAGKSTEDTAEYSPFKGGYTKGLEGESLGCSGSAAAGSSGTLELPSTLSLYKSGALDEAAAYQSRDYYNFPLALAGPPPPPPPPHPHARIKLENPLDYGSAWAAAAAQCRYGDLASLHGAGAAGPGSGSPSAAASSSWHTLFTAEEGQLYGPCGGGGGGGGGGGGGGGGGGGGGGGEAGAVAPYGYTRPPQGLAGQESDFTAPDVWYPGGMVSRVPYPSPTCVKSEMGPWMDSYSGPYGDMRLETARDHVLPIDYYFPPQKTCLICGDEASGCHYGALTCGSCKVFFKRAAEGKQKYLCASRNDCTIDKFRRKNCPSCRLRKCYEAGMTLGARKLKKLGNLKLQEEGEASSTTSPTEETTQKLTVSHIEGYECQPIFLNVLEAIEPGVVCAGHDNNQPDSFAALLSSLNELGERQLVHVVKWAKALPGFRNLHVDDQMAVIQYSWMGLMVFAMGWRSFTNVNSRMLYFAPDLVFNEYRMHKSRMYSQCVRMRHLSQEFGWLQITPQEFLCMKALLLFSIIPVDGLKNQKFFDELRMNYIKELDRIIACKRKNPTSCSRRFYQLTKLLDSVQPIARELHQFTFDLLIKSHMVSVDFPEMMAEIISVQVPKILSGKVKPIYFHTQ
smiles,measurement,setting,value
CCOc1cc(OP(=S)(OC)OC)nc(CC)n1,Potency,[1],inactive
same,Potency,[2],inactive
same,Potency,[3],inactive
same,Potency,[4],inactive
same,Potency,[5],inactive
same,Potency,[6],inactive
CC(=O)CN(CC(C)=O)N=O,Potency,[1],inactive
same,Potency,[2],inactive
same,Potency,[3],inactive
same,Potency,[7],inactive
same,Potency,[5],inactive
same,Potency,[6],inactive
C=CC=O,Potency,[1],inactive
same,Potency,[2],inactive
same,Potency,[3],inactive
same,Potency,[7],inactive
same,Potency,[5],inactive
CC(=NC#N)N(C)Cc1ccc(Cl)nc1,Potency,[1],inactive
same,Potency,[2],inactive
same,Potency,[3],inactive
same,Potency,[7],inactive
same,Potency,[4],inactive
same,Potency,[5],inactive
same,Potency,[6],inactive
CC(Cl)(Cl)Cl,Potency,[1],inactive
same,Potency,[2],inactive
same,Potency,[3],inactive
same,Potency,[4],inactive
same,Potency,[5],inactive
same,Potency,[6],inactive
CCOC(=O)CC(SP(=S)(OC)OC)C(=O)OCC (stereo not given),Potency,[1],inactive
same,Potency,[2],inactive
same,Potency,[3],inactive and 64.8 µM (active)
same,Potency,[7],inactive and 58.8 µM (active)
same,Potency,[8],inactive
same,outcome,[9],inactive
same,Potency,[5],inactive
same,Potency,[10],inactive
same,Potency,[6],inactive
COc1ccc(CN2CCNCC2)c(OC)c1OC,Potency,[1],inactive
same,Potency,[2],inactive
same,Potency,[3],inactive
same,Potency,[7],inactive
same,Potency,[4],inactive
same,Potency,[5],inactive
same,Potency,[6],inactive
CNC(=O)NC(O)C(Cl)(Cl)Cl (stereo not given),Potency,[1],inactive
same,Potency,[2],inactive
same,Potency,[3],inactive
same,Potency,[4],inactive
same,Potency,[8],inactive
same,outcome,[9],inactive
same,Potency,[5],inactive
same,Potency,[10],inactive
same,Potency,[6],inactive
CN(C)C1CCCCC1,Potency,[1],inactive
same,Potency,[2],inactive
same,Potency,[3],inactive
same,Potency,[4],inactive
same,Potency,[5],inactive
CC(Cc1ccccc1)NCCn1cnc2c1c(=O)n(C)c(=O)n2C (stereo not given),Potency,[1],inactive
same,Potency,[2],67.7 µM (active)
same,Potency,[3],inactive
same,Potency,[4],inactive
same,Potency,[5],inactive
CC1N=C(N)OC1c1ccccc1 (stereo not given),Potency,[1],inactive
same,Potency,[2],inactive
same,Potency,[3],inactive
same,Potency,[7],inactive
same,Potency,[4],inactive
same,Potency,[5],inactive
same,Potency,[6],inactive
O=C(NC(O)C(Cl)(Cl)Cl)NC(O)C(Cl)(Cl)Cl (stereo not given),Potency,[1],inactive
same,Potency,[2],inactive
same,Potency,[3],inactive
same,Potency,[7],inactive
same,Potency,[4],inactive
same,Potency,[5],inactive
same,Potency,[6],inactive
CON(C)C(=O)Nc1ccc(Br)cc1,Potency,[1],inactive
same,Potency,[2],inactive
same,Potency,[3],inactive
same,Potency,[7],inactive
same,Potency,[4],inactive
same,Potency,[5],inactive
same,Potency,[6],inactive
CCN(CCO)CCn1c(Cc2ccccc2)nc2c1c(=O)n(C)c(=O)n2C,Potency,[1],inactive
same,Potency,[2],inactive
same,Potency,[3],inactive
same,Potency,[4],inactive
same,Potency,[5],inactive
ClC(Cl)(Cl)Cl,Potency,[1],inactive
same,Potency,[2],inactive
same,Potency,[3],inactive
same,Potency,[7],inactive
same,Potency,[4],inactive
same,Potency,[5],inactive
same,Potency,[6],inactive
CC#Cc1cc(C)nc(Nc2ccccc2)n1,Potency,[1],inactive
same,Potency,[2],54.4 µM (active)
same,Potency,[3],61.1 µM (active)
same,Potency,[7],54.4 µM (active)
same,Potency,[4],inactive
same,Potency,[5],inactive
same,Potency,[6],inactive
CC(C)N(Cc1ccccc1)C(=O)C(C)(C)C,Potency,[1],inactive
same,Potency,[2],61.1 µM (active)
same,Potency,[3],68.6 µM (active)
same,Potency,[4],inactive
same,Potency,[8],inactive
same,outcome,[9],inactive
same,Potency,[5],inactive
same,Potency,[10],inactive
same,Potency,[6],inactive
CCOC(=O)C(SP(=S)(OC)OC)c1ccccc1 (stereo not given),Potency,[1],inactive
same,Potency,[2],inactive
same,Potency,[3],inactive
same,Potency,[7],inactive
same,Potency,[4],inactive
same,Potency,[5],inactive
same,Potency,[6],inactive
Clc1ccc(C(Cl)(Cl)Cl)cn1,Potency,[1],inactive
same,Potency,[2],inactive
same,Potency,[3],61.1 µM (active)
same,Potency,[4],inactive
same,Potency,[8],inactive
same,outcome,[9],inactive
same,Potency,[5],inactive
same,Potency,[10],inactive
same,Potency,[6],inactive
CC(C)(O)C(Cl)(Cl)Cl,Potency,[1],inactive
same,Potency,[2],inactive
same,Potency,[3],inactive
same,Potency,[4],inactive
same,Potency,[5],inactive
C=C1C[C@@H]2[C@H](CC[C@]3(C)C(=O)CC[C@@H]23)[C@@]2(C)C=CC(=O)C=C12,Potency,[1],inactive
same,Potency,[2],7.5 µM (active)
same,Potency,[3],11.9 µM (active)
same,Potency,[7],13.3 µM (active)
same,Potency,[5],inactive
same,Potency,[6],inactive
COC(=O)[C@@H](N)CCCN/C(N)=N/[N+](=O)[O-],Potency,[1],inactive
same,Potency,[2],inactive
same,Potency,[3],inactive
same,Potency,[7],inactive
same,Potency,[5],inactive
same,Potency,[6],inactive
CCCCCCCC(=O)Cl,Potency,[1],inactive
same,Potency,[2],inactive
same,Potency,[3],inactive
same,Potency,[4],inactive
same,Potency,[5],inactive
same,Potency,[6],inactive
C[N+]1(C)CCCCC1,Potency,[1],inactive
same,Potency,[3],inactive
same,Potency,[7],inactive
same,Potency,[4],inactive
same,Potency,[8],inactive
same,outcome,[9],inactive
same,Potency,[5],inactive
same,Potency,[10],inactive
Clc1cc2c(cc1Cl)Oc1cc(Cl)c(Cl)cc1O2,"viability change, negative = cytotoxic",[1],-0.875% [at 0.284 µM] (inactive)
same,"activity change, negative = cytotoxicity",[2],0.129% [at 0.343 µM] (inactive)
same,"activity, negative = cytotoxicity",[3],4.17% [at 0.343 µM] (inactive)
same,"activity change, negative = inhibition",[8],-2.78% [at 0.284 µM] (inactive)
same,activity change,[9],5.01% [at 0.341 µM] (inactive)
same,"viability change, negative = cytotoxic",[5],-3.89% [at 0.341 µM] (inactive)
same,"activity change, negative = inhibition",[10],-2.57% [at 0.341 µM] (inactive)
same,"activity change, negative = cytotoxic",[6],5.73% [at 0.341 µM] (inactive)
CCN[C@@H](C)Cc1ccccc1,Potency,[1],inactive
same,Potency,[2],inactive
same,Potency,[4],inactive
same,Potency,[8],inactive
same,outcome,[9],inactive
same,Potency,[5],inactive
same,Potency,[10],inactive
same,Potency,[6],inactive
Clc1nc(Cl)nc(Nc2ccccc2Cl)n1,Potency,[1],inactive
same,Potency,[2],inactive
same,Potency,[3],inactive
same,Potency,[4],inactive
same,Potency,[6],inactive
CCCCOC(C)=O,Potency,[1],inactive
same,Potency,[3],inactive
same,Potency,[7],inactive
same,Potency,[4],inactive
same,Potency,[5],inactive
same,Potency,[6],inactive
O=P(O)(O)c1ccccc1,Potency,[1],inactive
same,Potency,[3],inactive
same,Potency,[7],inactive
same,Potency,[4],inactive
same,Potency,[5],inactive
same,Potency,[6],inactive
CC(C)c1ccc(O)cc1,Potency,[1],inactive
same,Potency,[2],inactive
same,Potency,[3],inactive
same,Potency,[4],inactive
same,Potency,[5],inactive
same,Potency,[6],inactive
